Marburg entry = qHTS for Inhibitors of binding or entry into cells for Marburg Virus; 18,000 tested, 6.5% active; Potency, µM (highest dose often 49.2 µM), inactives show at the highest dose activity change, negative = inhibition, most hits filed as inhibitors; Marburg virus pseudotype entry/binding inhibition, cell-based
Lassa entry = qHTS for Inhibitors of binding or entry into cells for Lassa Virus. Lassa virus pseudotyped entry inhibition, cell-based qHTS. 18,000 tested, 4.1% active. Potency, µM (titrated, usually from 49.2 µM), for the others: at the highest dose activity change, negative = inhibition, actives largely listed as inhibitors
Starred values were filed as active, the others as inactive; ! = not active in a repeat; [ ] = another dose, or the depositor's remark. Most compounds without a hit are left out; they make up all but 7.1% or so of the library. The call rests on the fitted dose curve; tested in HEK293 cells. On the % scale 0 is the no-effect control and ±100 the full control effect; potency means the concentration at half of the fitted maximal effect.

`CC(Oc1cc(-n2cnc3ccc(OCC4CCN(C)CC4)cc32)sc1C(N)=O)c1ccccc1Cl` (stereo not given) gave Marburg entry 0.628µM*.
O=c1nc2ccccc2c2n1C[C@H](CN1CCN(c3ccccc3)CC1)N2 was read as Marburg entry 0.4% and Lassa entry -0.6%.
CCN1C(=O)[C@@H]2[C@H]3[C@H](O)[C@H](O)CC(=NO[C@H](C)CN4CCCc5nc(C)c(C)cc54)[C@@H]3CC[C@H]2C1=O was read as Marburg entry 2.3%[8.59 µM] and Lassa entry 14.0%[8.59 µM].
`CN1CCC(=C2c3ccccc3C=Cc3ccccc32)CC1` gave Marburg entry 8.91µM* and Lassa entry 28.2µM*.
Screening COc1ccc(COC(=O)NN=C2C[C@@H](O)[C@@H](O)[C@@H]3[C@H]4C(=O)N(c5ccc(F)cc5F)C(=O)[C@@H]4CC[C@H]23)cc1 returned Marburg entry 30.1%[8.59 µM] and Lassa entry 1.33µM*.
`CC(C)CN[S+](=O)([O-])c1ccc(Br)cc1N1CCC[C@H]1CO` gave Marburg entry 13.7% and Lassa entry 15.1%.
CN(C)Cc1ccccc1-c1ccc2ncnc(NC3CCNCC3)c2c1 was read as Marburg entry 7.08µM* and Lassa entry 6.9%.
CN1CCCN([C@@H](c2ccccc2)c2ccc(Cl)cc2)CC1 was read as Marburg entry 11.2µM* and Lassa entry -11.4%[17.8 µM].
C#CCN1C(=O)CC[C@@]23C1=NC(C(=O)OC)=C(C(=O)OC)[C@@H]2N(Cc1ccccc1)c1ccccc13 was read as Marburg entry -20.3%[8.59 µM] and Lassa entry -23.4%[8.59 µM].
`C=C1CCC(O)C/C1=C/C=C1\CCC[C@]2(C)[C@@H]([C@H](C)CCCC(C)C)CC[C@@H]12` (stereo not given in full) gave Marburg entry -17.0% and Lassa entry -15.6%.
`O=C(CSc1ncccn1)NCC1Cc2cccc(-c3ncccn3)c2O1` (stereo not given) gave Marburg entry 141µM* and Lassa entry -5.3%.
Screening N#Cc1cc2c(OCC(O)CN3CCN(C(c4ccccc4)c4ccccc4)CC3)cccc2[nH]1 (stereo not given) returned Marburg entry 8.91µM* and Lassa entry 15.8µM*.
`O=C(/C=C/C#Cc1cccc(NS(=O)(=O)c2ccccc2)c1)NO` gave Marburg entry inconclusive and Lassa entry 10µM*.
`O=C(C1CCCCC1)N1C[C@@H](n2cc(-c3ccc(F)cc3)nn2)[C@@H](O)C[C@@H]1c1ccccc1` gave Marburg entry -40.9%.
c1ccc2sc(C3(N4CCCCC4)CCCCC3)cc2c1 was read as Marburg entry 11.2µM* and Lassa entry inconclusive.
Screening CC1=C(\C=C/C(C)=C/C=C\C(C)=C\C(=O)O)C(C)(C)CCC1 returned Marburg entry inconclusive and Lassa entry -0.9%.
Screening C=C1CCC(O)C/C1=C\C=C1/CCCC2(C)C1CCC2C(C)/C=C/C(C)C(C)C (stereo not given) returned Marburg entry 26.6% and Lassa entry -29.2%.
CCOc1ccc2c(-c3ccnc(Nc4cccc(C(F)(F)F)c4)n3)cnn2n1 was read as Marburg entry 8.88µM*.
For C[C@@H]1C/C=C/C=C/C=C/C=C/[C@H](O[C@@H]2O[C@H](C)[C@@H](O)[C@H](N)[C@@H]2O)C[C@@H]2O[C@](O)(C[C@@H](O)C[C@H]3O[C@@H]3/C=C/C(=O)O1)C[C@H](O)[C@H]2C(=O)O the results were Marburg entry -2.7% and Lassa entry 1.2%[17.8 µM].
For CCCCCCN1C[C@@H](n2cc(C3CC3)nn2)[C@H](O)C[C@H]1c1ccc(OC)cc1 the results were Marburg entry -19.9%.
Screening CC1(C)C(=O)C=C[C@@]2(C)C1C=C[C@@]1(C)C2CC[C@@]2(C)C(c3ccoc3)OC(=O)C3OC312 (stereo not given in full) returned Marburg entry 7.94µM* and Lassa entry inconclusive.
For COC(=O)C1=C[C@@]2(c3ccc(F)cc3[C@@H](OC)[C@@H]2C)[C@@H]2C=C[C@H]1C2 the results were Marburg entry 2.1%[8.59 µM] and Lassa entry -12.3%[8.59 µM].
`Cc1ccccc1CN1[C@H](C)[C@@H](c2ccccc2)Oc2c(Cl)cccc2S1(=O)=O` gave Marburg entry 17.8% and Lassa entry 16.2%.
Screening COc1ccc(COc2cc(-c3cccc(OC)c3)nc3ccc(NC(=O)c4ccc(Cl)cc4)cc23)cc1 returned Marburg entry -18.2% and Lassa entry -29.1%.
For CCCCCCC(C)(C)c1cc(OC)c2c(c1)OC(C)(C)[C@@H]1CC=C(C)C[C@@H]21 the results were Marburg entry 5.3% and Lassa entry -18.6%.
For CC(C)[C@@H](OCc1ccccc1)[C@H](C)CON=C1[C@H]2CCn3c(=O)n(-c4ccccc4)c(=O)n3[C@@H]2[C@H](O)[C@@H]2O[C@H]12 the results were Marburg entry 24.7%[8.59 µM] and Lassa entry 9.8%[8.59 µM].
`NCCCCCCNS(=O)(=O)c1cccc2ccccc12` gave Marburg entry 9.2% and Lassa entry inconclusive.
CN1c2ccccc2[C@@]2(O)C(=O)[C@@]1(C)[C@@H]1CCC=C[C@H]12 was read as Marburg entry 9.8%[8.59 µM] and Lassa entry 26.2%[8.59 µM].
Screening Nc1ccn([C@@H]2O[C@H](CO)[C@@H](OP(=O)(O)O)[C@H]2O)c(=O)n1 returned Marburg entry 2.7% and Lassa entry 6.4%.
FC(F)(F)CNc1nccc(-c2cnn3ncccc23)n1 was read as Marburg entry -4.4%.
For COC1=C[C@H](C(=O)N[C@H]2CCCC[C@H]2NC(C)=O)[C@@]2(C)Cc3ccccc3[C@@H]2CC1=O the results were Marburg entry -12.3%[8.59 µM] and Lassa entry 24.3%[8.59 µM].
Cc1cccc(CN2CCN([C@H]3C[S+](=O)([O-])N[C@H]3COCc3ccccc3)CC2)c1 was read as Marburg entry inconclusive and Lassa entry 45.5%.
`Cc1ccc2c(Cl)cc(Cl)c(O)c2n1` gave Marburg entry 6.31µM*! and Lassa entry inconclusive.
CC#CCN1c2ccccc2[C@]23CCC(=O)N(Cc4ccco4)C2=NC(C(=O)OC)=C(C(=O)OC)[C@H]13 was read as Marburg entry inconclusive and Lassa entry -19.8%[8.59 µM].
CCN(CC)CCCC(C)Nc1cc(/C=C/c2ccccc2Cl)nc2cc(Cl)ccc12 (stereo not given) was read as Marburg entry 15.8µM* and Lassa entry inconclusive.
CCCCCC(=O)N1C[C@@H](O)[C@H](n2cc(COC(=O)c3ccccc3)nn2)C[C@H]1c1ccc(Cl)cc1 was read as Marburg entry inconclusive and Lassa entry -17.7%.
Screening CC(C)(C)CC(=O)OCC(=O)[C@@]12OC(C)(C)O[C@@H]1C[C@H]1[C@@H]3CCC4=CC(=O)C=C[C@]4(C)[C@@]3(F)[C@@H](O)C[C@@]12C returned Marburg entry 3.8% and Lassa entry -15.4%.
Screening C[C@H]1C=CCC(=O)N[C@@H](c2ccc3ccccc3c2)[C@@H](C)C=CCC(=O)N[C@@H]1c1ccc2ccccc2c1 returned Marburg entry 20.2%[8.59 µM] and Lassa entry -1.0%[8.59 µM].
`COC(=O)C1=C(C)N(Cc2ccccc2)C(=NCc2ccc3c(c2)OCO3)NC1CCc1ccccc1` (stereo not given) gave Marburg entry -11.9%[8.59 µM].
For O[C@H]1[C@H]2c3cc4c(cc3CN3CCC(=C[C@@H]1O)[C@H]23)OCO4 the results were Marburg entry 1.4% and Lassa entry 17.5%.
`CC(=O)OC[C@H]1O[C@@H](ON=C[C@@H](C)[C@H](OCc2ccccc2)C(C)C)[C@@H](OC(C)=O)[C@@H](OC(C)=O)[C@@H]1OC(C)=O` gave Marburg entry 43.0%[8.59 µM].
Screening COC(=O)C1=C(C)NC(C)=C(C(=O)OCCN(C)Cc2ccccc2)C1c1cccc([N+](=O)[O-])c1 (stereo not given) returned Marburg entry 11.2µM* and Lassa entry 25.1µM*!.
Screening COC(=O)C1=C(C)N(Cc2ccccc2)C(=O)NC1c1cccc(C(F)(F)F)c1 (stereo not given) returned Marburg entry 16.7%[8.59 µM] and Lassa entry 5.1%[8.59 µM].
